{"source": "PubChem BioAssay (Tox21)", "note": "Records with an inconclusive call do not appear. Unmarked numbers belong to inactive results. Active and inactive are the calls of the source. Calls follow the shape of the dose curve; as a rule, active = well fitted activation curve with a large enough effect in the repeat runs; inconclusive = weak or mixed curves; inactive = flat fitted curve, though single readings scatter. % is scaled to controls: 0 for no effect and ±100 for the full control effect; potency is read from the fitted curve at half-maximal effect.", "data": [{"test": "A CellTox Green Cytotoxicity Assay to monitor cytotoxicity in HepG2 cells - 40 hour (AID 1224879); also: nearly all actives have a fitted effect of over 40% in size", "details": "CellTox Green fluorescence; series mostly up to 76.8 µM; cytotoxicity increase: at the top concentration", "description": "National Center for Advancing Translational Sciences [NCATS]\nNIH Chemical Genomics Center [NCGC]\nU.S. Environmental Protection Agency [EPA]\nNational Institutes of Environmental Health Sciences [NIEHS]\nNational Toxicology Program [NTP]\nCell-based models are critical for drug discovery. Determining the natural cytotoxic effects resulting from test compounds is an essential research activity. A CellTox Green Cytotoxicity Assay to monitor cytotoxicity in real time of continues cell culture during 40 hours of the compound treatment was used to screen Tox21 10K library compounds in HepG2 cells. CellTox Green Cytotoxicity Assay is a nonlytic, homogeneous, biofluorescent method to measure cytotoxicity in cell culture after experimental manipulation. The assay system uses a proprietary asymmetric cyanine dye that is excluded from viable cells but preferentially stains the dead cell's DNA. […] Viable cells produce no appreciable increases in fluorescence. Therefore, the fluorescence signal produced by the binding interaction with dead cell DNA is proportional to cytotoxicity.\nThe mixture of HepG2 cell suspension and reagents were dispensed at 600cells/6 ul/well in 1536-well tissue culture treated black solid bottom plates using a Multidrop dispenser. After the assay plates were incubated at a 37 C/5% CO2 incubator for 5 hours, 23 nL of compounds dissolved in DMSO, positive and negative controls was transferred to the assay plate by a pintool work station. The plates were incubated at 37 C for 40 hours. The fluorescence intensity were measured at 0h, 8h, 16h, 24h, 32h and 40h time points using ViewLux plate reader during compound treatment.", "values": [{"molecule": "CC(=O)N[C@@H](CCC(N)=O)C(=O)O", "cytotoxicity increase": "-1.32% [at 35.3 µM]"}, {"molecule": "CCC(C)(C)C1CCC(OC)CC1", "note": "(stereo not given)", "cytotoxicity increase": "2.42%"}, {"molecule": "C1C2OC2C2C1C1CC2C2OC12", "note": "(stereo not given)", "cytotoxicity increase": "2.85%"}, {"molecule": "Nc1nc2c(ncn2CCC(CO)CO)c(=O)[nH]1", "cytotoxicity increase": "-8.23% [at 35.3 µM]"}, {"molecule": "[O-][N+](=Nc1ccccc1)c1ccccc1", "cytotoxicity increase": "-0.334%"}, {"molecule": "CCCC(C)CO", "note": "(stereo not given)", "cytotoxicity increase": "-4.97%"}, {"molecule": "Cc1nc(-c2ccc(OCC(C)C)c(C#N)c2)sc1C(=O)O", "cytotoxicity increase": "-5.63% [at 35.3 µM]"}, {"molecule": "CN(C)C(=O)Nc1ccccc1", "cytotoxicity increase": "-6.92%"}, {"molecule": "Cc1c(C)n(CCN(C)C)c2ccc(C(=O)OCCN(C)C)cc12", "cytotoxicity increase": "8.35% [at 35.3 µM]"}, {"molecule": "Cn1cnc2c(=O)[nH]c(N)nc21", "cytotoxicity increase": "6.26%"}, {"molecule": "CCCCOCC(C)OCC(C)O", "note": "(stereo not given)", "cytotoxicity increase": "-4.26%"}, {"molecule": "CCOC(=O)Cn1c(=O)sc2cccc(Cl)c21", "cytotoxicity increase": "27.9%"}, {"molecule": "CCN1CCCC(OC(=O)C(c2ccccc2)c2ccccc2)C1", "note": "(stereo not given)", "cytotoxicity increase": "2.2% [at 35.3 µM]"}, {"molecule": "CC(=O)NC(Cc1ccccc1)C(=O)O", "note": "(stereo not given)", "cytotoxicity increase": "-13% [at 35.3 µM]"}, {"molecule": "C1COCCO1", "cytotoxicity increase": "4.47%"}, {"molecule": "COc1cc(CCC(C)=O)ccc1O", "cytotoxicity increase": "8.33%"}, {"molecule": "NCCN1CCNC1=O", "cytotoxicity increase": "-2.87%"}, {"molecule": "CC(C)=CC(=O)O", "cytotoxicity increase": "8.88%"}, {"molecule": "OCC(O)[C@@H](O)[C@H](O)[C@H](O)CO[C@H]1O[C@H](CO)[C@@H](O)[C@H](O)[C@H]1O", "note": "(stereo not given in full)", "cytotoxicity increase": "-3.41%"}, {"molecule": "Nc1ccn(C2CO[C@H](CO)O2)c(=O)n1", "note": "(stereo not given in full)", "Potency": "7.56 µM (active)"}, {"molecule": "Cn1ccc2cc3c(cc21)CCN3C(=O)Nc1cccnc1", "cytotoxicity increase": "-12.1% [at 15.8 µM]"}, {"molecule": "CC/C=C\\C#N", "cytotoxicity increase": "20.2%"}, {"molecule": "CC(C)(O)C(=O)c1ccc(OCCO)cc1", "cytotoxicity increase": "-2.37%"}, {"molecule": "CCCC(C)C(=O)O", "note": "(stereo not given)", "cytotoxicity increase": "3.21%"}, {"molecule": "Nc1ncnc2c1ncn2Cc1c(F)cccc1Cl", "cytotoxicity increase": "-6.31% [at 35.3 µM]"}, {"molecule": "CCCCCCCCCCC1CO1", "note": "(stereo not given)", "cytotoxicity increase": "0.919%"}, {"molecule": "COc1cc(C(=O)N2CCOCC2)cc(OC)c1OC", "cytotoxicity increase": "-8.08% [at 35.3 µM]"}, {"molecule": "O=C(O)C(O)[C@H](O)[C@@H](O)[C@H](O)[C@H](O)CO", "note": "(stereo not given in full)", "cytotoxicity increase": "0.78%"}, {"molecule": "NC(=O)CCCCC1CCSS1", "note": "(stereo not given)", "cytotoxicity increase": "-21% [at 35.3 µM]"}, {"molecule": "C#CC(O)CCCCC", "note": "(stereo not given)", "cytotoxicity increase": "-4.45%"}, {"molecule": "NC(=O)c1c(Cl)cccc1Cl", "cytotoxicity increase": "-11.5%"}, {"molecule": "CC1(C)OC(=O)Nc2ccc(Br)cc21", "cytotoxicity increase": "9.25% [at 35.3 µM]"}, {"molecule": "CC12CCC(CC1=O)C2(C)C", "note": "(stereo not given)", "cytotoxicity increase": "0.135%"}, {"molecule": "Cc1ccc(Nc2ccc(O)c3c2C(=O)c2ccccc2C3=O)cc1", "cytotoxicity increase": "-11.3%"}, {"molecule": "CCCC=O", "cytotoxicity increase": "0.0525%"}, {"molecule": "CSc1nc(NC2CC2)nc(NC(C)(C)C)n1", "cytotoxicity increase": "26.3%"}, {"molecule": "O=C(CCOCCOCCOCCOCCC(=O)Nc1c(I)cc(I)c(C(=O)O)c1I)Nc1c(I)cc(I)c(C(=O)O)c1I", "cytotoxicity increase": "6.25% [at 35.3 µM]"}, {"molecule": "CC1=CC(C)C(C=O)C(C)C1", "note": "(stereo not given)", "cytotoxicity increase": "-9.75%"}, {"molecule": "CCC(C(=O)NC(N)=O)c1ccccc1", "note": "(stereo not given)", "cytotoxicity increase": "-11.7%"}, {"molecule": "O=[N+]([O-])c1ccc(CCO)cc1", "cytotoxicity increase": "0.615%"}]}]}
